Screens: PubChem, Broad Institute
The full list was thinned out, with hits kept by preference.
Tg IFNy HTS: blocks Toxoplasma gondii growth in the presence of IFN-gamma. Toxoplasma gondii growth in IFN-gamma-treated host cells; active compounds read low. activity change, negative = inhibition, % (test concentration not listed). 69,000 compounds, 3.8% hits. AID 1259416; in the data active = activity change below about -70%, passing the limit was not always enough;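 also: host cells are HeLa cells infected with Toxoplasma gondii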
Numbers without * were called inactive; ! = not confirmed by another sample.

SMILES | Tg IFNy HTS
c1nc(NN2CCCCC2)c2sccc2n1 | 36.3
Cc1oc(-c2ccccc2)nc1Cc1noc(COc2ccccc2)n1 | -35.8
CC(=O)N[C@@H](CSC/C=C(\C)CC/C=C(\C)CCC=C(C)C)C(=O)O | -21.7
Cc1cc(C)n(Cc2nc(-c3ccc(NC(=O)c4ccc(F)cc4F)cc3)oc2C)n1 | -84.8*
COc1cc(OC)cc(C(=O)NCCc2csc(-c3cccc(F)c3)n2)c1 | 29.9
CC(=O)c1ccc(OCC(O)CN2CCN(C(c3ccccc3)c3ccccc3)CC2)cc1 (stereo not given) | -61.2
Cn1cc(C2=C(c3cn(CCCSC(=N)N)c4ccccc34)C(=O)NC2=O)c2ccccc21 | -77.0*
COc1ccc(NC(=O)CSCC(=O)O)cn1 | -7.2
CCOc1cccc(C2c3[nH]c4ccccc4c3CCN2C(=O)c2cccc(OC)c2)c1 (stereo not given) | -103.5*
Cc1cccc(-c2ccc([C@H]3[C@H]4CN(S(=O)(=O)c5ccccc5F)CCCCN4[C@H]3CO)cc2)c1 | -40.0
CN1c2ccsc2-c2nc(SCc3ccc(Cl)cc3)ncc2S1(=O)=O | -85.0*
O=C(Cc1cccs1)N1CCc2c([nH]c3ccccc23)C1c1ccc(Cl)cc1 (stereo not given) | -118.1*
CC(=O)c1cc([N+](=O)[O-])c(Sc2ccc(F)cc2F)s1 | -71.6*
CCNc1ccnc(N2CCN(Cc3ccc4c(c3)OCO4)CC2)n1 | -12.8
Cc1ccc(Nc2ncnc3c2cnn3-c2ccc(C)cc2C)cc1 | 0.2
O=C(Nc1ccc(F)c(Cl)c1)c1c(O)c2cccnc2n(-c2cccc(F)c2)c1=O | -102.0*
CC(=O)Nc1ccc(OCc2ncc(C(F)(F)F)cc2Cl)cc1 | -44.5
CCOC(=O)c1nc(NCCc2c[nH]c3ccc(C)cc23)c2c(-c3ccc(Cl)cc3)noc2n1 | -58.9
CCCn1c(C)cc2cc(NC(=O)C3CC(=O)N(CCN(C)C)C3)ccc21 (stereo not given) | -1.4
COc1cccc(S(=O)(=O)Nc2ccc3c(c2)C(=O)N(C)C[C@@H](OC)[C@@H](C)CN(Cc2ccccc2F)[C@H](C)CO3)c1 | -52.7
Cc1ccc2c(c1)c1cccc3c1n2CCN3CCC#N | -103.2*
C=CCOCC1CN(C(=O)c2cnc(C)cn2)Cc2ccnn2C1 (stereo not given) | 2.7
C[C@@H]1CN([C@@H](C)CO)C(=O)Cc2cc(NC(=O)Cn3cnnn3)ccc2O[C@H]1CN(C)S(=O)(=O)c1ccc(Cl)cc1 | 14.6
COc1ccccc1CNC(=O)c1c(O)c2cccnc2n(-c2cccc(F)c2)c1=O | 234.3
Cc1cccc(-c2nnc(-c3nc(NCCN4CCCC4)c4ccccc4n3)o2)c1 | -90.4*
SMILES | Tg IFNy HTS
COCC1CC2(CCN(C(=O)Cc3ccccc3C)CC2)CO1 (stereo not given) | -34.9
Cc1ccc(C(=O)NC(=S)NCCCN2CCOCC2)cc1 | -1.6
Cn1cc(C(CNC(=O)Nc2cccc(Br)c2)c2cccnc2)c2ccccc21 (stereo not given) | -58.8
CC(=O)Nc1cccc(-c2ccc(C(=O)NC3CC3)s2)c1 | 291.7
Cc1cc(C)c(S(=O)(=O)Nc2cccc(C(F)(F)F)c2)c(C)c1 | 7.3
O=C(/C=C/c1ccc2c(c1)OCO2)N1CCCCC1 | 94.6
CC(C)CC(=O)Nc1ccc2c(c1)CCC(=O)N2CC(C)C | -14.6
CN(C)C(=O)NCc1nnn2c1CN(Cc1ccsc1)CCC2 | 3.4
CC(C)Oc1ccc(-c2noc(-c3c(O)c4ccc(F)cc4[nH]c3=O)n2)cc1 | -32.6
CN1C(=O)c2cc(NC(=O)NCc3ccccc3)ccc2OC[C@H]2O[C@@H](CC(=O)NCC3CCCCC3)CC[C@@H]21 | -65.1
C=CCOc1cccc(CNn2nnnc2N)c1 | -8.1
C[C@@H]1CN([C@H](C)CO)C(=O)c2cccc(NC(=O)Nc3ccc(F)cc3)c2O[C@H]1CN(C)S(=O)(=O)c1ccc(Cl)cc1 | -4.3
CC(C)c1nccn1-c1ccc(-c2ccn[nH]2)cc1 | 3.8
O=C(Nc1ccc(Oc2c(F)c(F)c(F)c(F)c2F)cc1)OC1CCN2Cc3ccccc3N=C12 (stereo not given) | -98.8*
CCN1CCC2(CC1)CC(CC(N)=O)c1ccc(F)cc12 (stereo not given) | 285.0
CCCNC(=O)N(C)C[C@H]1Oc2cc(C#C[C@H](C)O)ccc2S(=O)(=O)N([C@@H](C)CO)C[C@H]1C | 102.4
CCc1ccc(Nc2nc(C(=O)NC3CCCC3)nc3ccccc23)cc1 | -63.4
CC(C)C(=O)c1cc(-c2csc(-c3cnccn3)n2)n2ccccc12 | -13.7
COCCN1CCc2nc(-c3cnn(C)c3)nc(NC3CC3)c2C1 | 78.2
CCc1ncc(C(=O)NC23CC4CC(C2)CC(n2nnc(C)n2)(C4)C3)cn1 | -2.7
Cc1ccc(S(=O)(=O)N(C)C[C@H]2Oc3cc(C#CC4CCCC4)ccc3S(=O)(=O)N([C@H](C)CO)C[C@H]2C)cc1 | -64.2
COc1ccc(CN2C[C@H](O)COC[C@@H]3O[C@H](CC(=O)N(C)C)CC[C@H]32)cc1 | 19.2
O=C(Nc1ccc(F)cc1Cl)c1c(O)c2cccnc2n(-c2ccc(F)cc2)c1=O | 239.5
